The list is not random: actives were taken first. Their share in the collection is about 19%.
IL1B secr inh – inflammasome signaling inhibition, IL-1 beta readout | activity change, % at 57.5 µM | 4.7% of 360,000 active | THP-1 LPS/ATP IL-1B secretion, AlphaLISA, 16 h; active compounds read low; in the data active = activity change below about -50%; inconclusive = mostly about -30% to -49%
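THP-1 cells pretreated 1 hr with compounds (up to 57.5 uM final), then stimulated with LPS (250 ng/mL final) plus ATP (1.25 mM final); secreted IL-1B measured by AlphaLISA after 16 hr, decreased signal indicating inhibition.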
TDP1 cell CPT – growth inhibition of DT40 Tdp1-/-;hTDP1 cells with camptothecin (screen for TDP1 inhibitors) | chicken DT40 Tdp1-/-;hTDP1 cells + 20 nM CPT, ATP luminescence, 48 h | Potency, µM (series often up to 46.2 µM), hits mostly inhibitors | 12% of 420,000 active | AID 686979; note: nearly all actives have a fitted effect of over 55% in size
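Cell growth measured by CellTiter-Glo luminescence after a minimum 48 h, 37 C compound exposure with 20 nM CPT in Tdp1-knockout DT40 cells stably expressing hTDP1, seeded 400/well; qHTS titration format.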
ELG1 repair inh – blocks ELG1-dependent DNA repair in HEK293T cells; 2.3% of 330,000 active; HEK293T ELG1-luciferase reporter, luminescence, 16 h; DNA damage induced by 5-fluorouridine; Potency, µM (top dose mostly 46.1 µM), actives largely listed as inhibitors; AID 504467; note: nearly all actives have a fitted effect of over 55% in size
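In this reporter screen, reduction of luminescence relative to DMSO vehicle indicated activity. Compounds and 5-fluorouridine were added together to 2,000 cells per well, incubated for 16 hr at 37 °C, then developed with ONE-Glo.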
HT1080 IDH1KD tx – HT-1080 IDH1 knockdown cell toxicity (counter line); HT-1080 IDH1 knockdown viability, ATP luminescence, 48 h; Potency, µM (highest dose often 46.1 µM), usual class: cytotoxic; 2% of 360,000 active
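Assay cells: HT-1080 with IDH1 knockdown, 750 per well, RPMI/5% FBS. Exposure: 48 h at 37 °C following 2 h pre-incubation. Read: CellTiter-Glo luminescence; fitted concentration-response, curve class assigned.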
HT1080NT lethal – kills 2HG-producing HT-1080-NT fibrosarcoma cells | HT-1080-NT fibrosarcoma viability, CellTiter-Glo ATP luminescence, 48 h | 1.6% of 360,000 active | Potency, µM (doses to about 46.1 µM), usual class: cytotoxic | AID 686970;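 note: NT is the 2HG producing partner of a matched IDH1 knockdown line; nearly all actives have a fitted effect of over 55% in size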
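HT-1080-NT; 750 cells/well; 5% FBS RPMI; 48 h compound, 37 degrees C; CellTiter-Glo luminescence; curve fitting and curve-class assignment.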
TDP1 cell noCPT – qHTS for Inhibitors of human tyrosyl-DNA phosphodiesterase 1 (TDP1): qHTS in cells in absence of CPT; DT40 Tdp1-/- hTDP1 cells, no CPT, ATP luminescence, 48 h; Potency, µM (top dose mostly 46.2 µM), most hits filed as inhibitors; 15% of 420,000 active; AID 686978, 2013; note: nearly all actives have a fitted effect of over 55% in size
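Growth of hTDP1-complemented DT40 Tdp1-knockout cells is measured by ATP luminescence after at least 48 hr compound exposure at 37 °C, with DMSO substituting for the 20 nM CPT used in the parallel screen.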
Numbers stand for hits; . = inactive; ? = inconclusive; / = not tested or not shown; ! = not active in a repeat. Unless noted, calls come from the whole dose curve; as a rule, active = well fitted curve in the direction sought with a large enough effect; inconclusive = small, poorly fitted or top-dose-only effect, or another doubt; inactive = no such curve, though single readings can be large; an effect the other way counts as inactive or inconclusive.

SMILES	IL1B secr inh	TDP1 cell CPT	ELG1 repair inh	HT1080 IDH1KD tx	HT1080NT lethal	TDP1 cell noCPT
C[C@@]12CC[C@@H](c3cc4c(cc3C1)OCO4)N2c1ccccc1	.	?	/	.	.	?
CCOC(=O)[C@]12Cc3cc(N(C)C)ccc3[C@H]1N(Cc1ccccc1)C(=O)c1ccccc12	.	13µM	/	.	.	6.5µM
Cc1cccc(NP(=O)(Oc2ccccc2)Oc2ccccc2)c1C	-89	?	?	.	?	?
Cc1cc(OCC(=O)NCc2ccncc2)c2c3c(c(=O)oc2c1)CCCC3	.	?	.	.	.	?
Cc1ccc(CNC(=O)C(=O)NCC(c2cccnc2)N2CCN(c3ccc(F)cc3)CC2)cc1 (configuration not stated)	/	4.1µM	/	/	/	3.3µM
CCC1/C=C/C=CCC(C)C(O)[C@@](C)(O)C(=O)C(C)C(O)C(C)C(=O)C(C)C(O)C(C)C=CC(=O)O[C@H]2C(C)C(CC1)O[C@]1(CCC(C)C(CC(C)O)O1)C2C (some centres not stated)	/	0.0073µM	/	/	/	0.0058µM
CCCCC[C@H]1CCCCC[C@H](O)C[C@H](O)[C@@H](O)/C=C/C(=O)O1	.	23µM	/	.	.	21µM
CCCCCCn1c(=O)c(C(=O)Nc2ccncc2)c(O)c2ccccc21	/	/	.	/	/	/
COC(=O)C1=CO[C@H](C)[C@H]2CN3CC[C@@]4(C(=O)Nc5ccccc54)[C@@H]3C[C@H]12	.	.	/	.	.	?
CC(C)(CN)CC(=O)O	.	.	.	.	.	.
CCOC(=O)[C@]12Cc3cc(C)ccc3[C@H]1N(C1CCCCC1)C(=O)c1ccccc12	-111.2	2.31µM	/	3.66µM	3.66µM	2.91µM
CN1C2c3ccccc3C3C4c5ccccc5C(C31)C(C2[N+](=O)[O-])N4C (configuration not stated)	.	.	.	.	.	?
c1ccc(CN2CCN(Cc3ccc4ccccc4c3)CC2)cc1	.	18.4µM	.	.	.	16.4µM
CC12CC[C@H]3[C@@H](CCC4(O)C[C@H](O)CCC34/C=N/NC(=O)c3ccccc3[N+](=O)[O-])C1(O)CCC2C1=CC(=O)OC1 (some centres not stated)	?	.	.	?	?	.
O=C(N/N=C/c1c(O)n(CCC2=CCCCC2)c(=S)[nH]c1=O)c1ccccc1	.	?	?	?	?	?
CCCCn1c(O)c(C(=O)/C=C/c2ccc3c(c2)OCO3)c(=O)[nH]c1=O	-73	?	?	.	.	?
CCC(=O)Nc1ccc(N2CCN(CC)CC2)c(Cl)c1	.	.	.	.	.	.
COc1cc2c(cc1OC)C13CCN4CC5=CCOC6CC(=O)N2C1C6C5C3C4 (configuration not stated) (tested in a mixture with another compound)	.	13µM	/	.	.	?
C[C@H]1O[C@@H](O[C@H]2[C@@H](O)C[C@@H](O[C@H]3[C@@H](O)C[C@H](O[C@H]4CC[C@@]5(C)[C@H](CC[C@@H]6[C@@H]5CC[C@]5(C)[C@@H](C7=CC(=O)OC7)CC[C@]65O)C4)O[C@@H]3C)O[C@@H]2C)C[C@H](O)[C@@H]1O	/	0.32µM	/	/	/	0.11µM
O=C(c1ccncc1)N1CCC2(CC1)CN(Cc1ccccc1)C2	/	.	/	/	/	.
CCCCCCn1c(=O)c(C(=O)Nc2nnc(C)s2)c(O)c2ccccc21	/	/	.	/	/	/
CN1CC[C@@]2(c3cccc(O)c3)Cc3nc4ccccc4cc3C[C@H]2C1	/	27µM	/	/	/	?
O=C(c1cc(-c2cccc(Cl)c2)on1)N1CCOCC1	.	.	?	.	.	.
Clc1cccc(/C=N\Nc2nccs2)c1	.	14.6µM	?	.	.	4.61µM
O=C1CN=C(c2ccccc2)c2cc(Cl)ccc2N1	.	.	.	.	.	.
COC(=O)C1=C(c2ccc3ccccc3c2)C[C@@H]2CC[C@H]1N2C(=O)NC1CCCCC1	.	?	.	.	.	16µM

Screening data deposited in PubChem BioAssay by National Center for Advancing Translational Sciences (NCATS).
